Our source for the binding signal values is PMC7862700, “An all-to-all approach to the identification of sequence-specific readers for epigenetic DNA modifications on cytosine”.

Common to all, as to assay: DAPPL (digital affinity profiling via proximity ligation, sequencing); 10 mM Tris-HCl pH 7.5, 50 mM NaCl, 1 mM DTT, 4% glycerol, room temperature, 30 min; GST-TFs on glutathione beads, 16-mer random dsDNA library, 0.1% formaldehyde crosslink after washing; high values mean tight binding
Details in all cases: protein: recombinant; tags: N-terminal GST; dsDNA, one strand shown

Assay [1] has as its target T1, FEV (Homo sapiens, UniProt Q99581 1-238).
T1 sequence: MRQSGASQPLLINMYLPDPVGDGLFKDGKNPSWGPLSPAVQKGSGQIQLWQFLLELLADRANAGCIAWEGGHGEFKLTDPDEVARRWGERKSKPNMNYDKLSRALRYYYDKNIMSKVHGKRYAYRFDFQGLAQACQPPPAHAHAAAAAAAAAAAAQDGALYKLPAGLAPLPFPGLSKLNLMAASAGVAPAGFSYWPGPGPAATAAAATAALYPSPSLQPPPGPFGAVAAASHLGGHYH
The essentials: (§1)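 In yeast, human transcription factors were expressed with a GST fusion, then pulled down on glutathione beads and given DNA barcodes. Pooled with a tag-only sample, they were exposed to 200 nmole of a 16-mer random double-stranded DNA library (Tris/NaCl/DTT/glycerol buffer, room temperature, 30 min), washed, crosslinked with 0.1% formaldehyde, proximity-ligated using BsaI/T4 ligase for 1 h at 37 °C, PCR-amplified and read on an Illumina NextSeq500. Each hexamer's frequency of reads for a factor, divided by the matching frequency for the tag-only sample, gives the binding signal.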

Assay [2] has as its target ETV5 (Homo sapiens, UniProt P41161 1-510). The procedure, abridged:
as §1

Assay [3] addresses T2, SPIC (Homo sapiens, UniProt Q8N5J4 1-248).
T2 sequence: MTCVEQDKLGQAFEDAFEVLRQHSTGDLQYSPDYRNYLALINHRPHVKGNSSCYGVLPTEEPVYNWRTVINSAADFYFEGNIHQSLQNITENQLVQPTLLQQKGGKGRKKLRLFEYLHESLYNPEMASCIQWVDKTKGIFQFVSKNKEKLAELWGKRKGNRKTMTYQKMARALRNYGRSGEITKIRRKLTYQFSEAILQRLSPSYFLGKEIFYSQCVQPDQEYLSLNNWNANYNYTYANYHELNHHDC
The procedure, abridged: as §1

Assay [4] deals with ELF4 (Homo sapiens, UniProt Q99607 1-663). The essentials: as §1
The target of assay [5] is T3, ELK4 (Homo sapiens, UniProt P28324-2 1-405).
T3 sequence: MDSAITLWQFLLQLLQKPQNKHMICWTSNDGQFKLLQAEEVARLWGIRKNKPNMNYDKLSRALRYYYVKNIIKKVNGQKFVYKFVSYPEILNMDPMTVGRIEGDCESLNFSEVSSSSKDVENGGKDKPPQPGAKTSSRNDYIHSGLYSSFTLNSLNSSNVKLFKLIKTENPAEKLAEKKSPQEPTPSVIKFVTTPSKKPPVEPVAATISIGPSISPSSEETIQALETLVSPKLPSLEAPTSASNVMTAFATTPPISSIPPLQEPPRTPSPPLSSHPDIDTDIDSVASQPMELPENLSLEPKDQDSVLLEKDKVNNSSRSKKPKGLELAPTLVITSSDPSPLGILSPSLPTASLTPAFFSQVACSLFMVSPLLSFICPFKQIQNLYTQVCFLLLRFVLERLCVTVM
The essentials:
as §1

In assay [6] the target is T4, ETV2 (Homo sapiens, UniProt O00321 1-342).
T4 sequence: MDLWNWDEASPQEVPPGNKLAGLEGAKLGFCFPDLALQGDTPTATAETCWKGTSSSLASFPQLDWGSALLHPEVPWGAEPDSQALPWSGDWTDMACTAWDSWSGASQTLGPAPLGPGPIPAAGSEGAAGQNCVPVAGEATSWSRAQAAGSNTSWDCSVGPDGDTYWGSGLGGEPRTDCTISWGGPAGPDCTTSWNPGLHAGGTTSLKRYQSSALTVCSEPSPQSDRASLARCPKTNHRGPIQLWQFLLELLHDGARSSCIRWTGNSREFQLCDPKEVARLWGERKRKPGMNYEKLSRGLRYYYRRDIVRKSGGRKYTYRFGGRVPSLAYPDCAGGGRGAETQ
The procedure, abridged: as §1

Assay [7] deals with T5, ELF3 (Homo sapiens, UniProt P78545 1-371).
T5 sequence: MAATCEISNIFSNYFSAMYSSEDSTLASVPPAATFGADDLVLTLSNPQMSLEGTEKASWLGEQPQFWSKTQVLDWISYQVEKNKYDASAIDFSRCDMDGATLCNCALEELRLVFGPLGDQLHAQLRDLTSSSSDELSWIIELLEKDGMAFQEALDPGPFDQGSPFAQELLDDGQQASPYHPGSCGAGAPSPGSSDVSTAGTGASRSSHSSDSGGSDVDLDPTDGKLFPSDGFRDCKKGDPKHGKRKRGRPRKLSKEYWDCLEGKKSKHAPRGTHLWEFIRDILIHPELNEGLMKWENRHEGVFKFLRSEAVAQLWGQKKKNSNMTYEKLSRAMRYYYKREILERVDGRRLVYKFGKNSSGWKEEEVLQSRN
The procedure, abridged:
as §1

Assay [8] addresses ETV1 (Homo sapiens, UniProt P50549 1-477). The procedure, abridged: as §1

Chain of ELF4 (Q99607 whole entry): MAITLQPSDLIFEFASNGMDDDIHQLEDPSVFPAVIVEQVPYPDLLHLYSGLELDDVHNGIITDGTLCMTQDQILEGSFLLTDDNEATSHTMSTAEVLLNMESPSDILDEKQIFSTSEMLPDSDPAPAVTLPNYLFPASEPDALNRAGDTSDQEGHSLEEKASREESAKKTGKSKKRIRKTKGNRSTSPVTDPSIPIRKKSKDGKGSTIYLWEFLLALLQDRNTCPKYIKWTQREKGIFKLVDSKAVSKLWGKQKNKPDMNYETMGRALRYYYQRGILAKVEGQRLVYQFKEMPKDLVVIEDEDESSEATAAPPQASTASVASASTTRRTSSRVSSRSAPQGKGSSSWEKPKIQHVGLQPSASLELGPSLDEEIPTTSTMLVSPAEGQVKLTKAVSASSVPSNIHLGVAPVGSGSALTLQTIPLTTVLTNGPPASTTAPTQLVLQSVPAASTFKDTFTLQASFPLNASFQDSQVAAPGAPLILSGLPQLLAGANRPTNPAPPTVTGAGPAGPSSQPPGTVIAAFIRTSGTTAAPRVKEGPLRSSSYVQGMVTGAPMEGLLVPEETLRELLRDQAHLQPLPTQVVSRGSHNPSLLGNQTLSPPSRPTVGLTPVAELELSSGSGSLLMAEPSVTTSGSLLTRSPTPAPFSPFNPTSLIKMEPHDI
Chain of ETV5 (P41161 whole entry): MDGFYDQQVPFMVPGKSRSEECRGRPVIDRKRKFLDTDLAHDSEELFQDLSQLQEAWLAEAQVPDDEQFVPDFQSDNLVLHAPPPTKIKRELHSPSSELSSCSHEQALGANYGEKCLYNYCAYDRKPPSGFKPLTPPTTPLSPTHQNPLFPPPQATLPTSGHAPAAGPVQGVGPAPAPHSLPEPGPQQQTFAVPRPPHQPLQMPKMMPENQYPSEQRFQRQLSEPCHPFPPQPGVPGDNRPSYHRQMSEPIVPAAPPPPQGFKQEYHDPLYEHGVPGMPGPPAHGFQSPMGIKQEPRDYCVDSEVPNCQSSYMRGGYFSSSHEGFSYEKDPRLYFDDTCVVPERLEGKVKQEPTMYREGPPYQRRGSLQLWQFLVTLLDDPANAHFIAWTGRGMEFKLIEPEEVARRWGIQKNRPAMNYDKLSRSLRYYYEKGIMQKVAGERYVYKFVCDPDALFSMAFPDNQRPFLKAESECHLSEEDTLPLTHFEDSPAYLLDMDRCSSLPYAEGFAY
Chain of ETV1 (P50549 whole entry): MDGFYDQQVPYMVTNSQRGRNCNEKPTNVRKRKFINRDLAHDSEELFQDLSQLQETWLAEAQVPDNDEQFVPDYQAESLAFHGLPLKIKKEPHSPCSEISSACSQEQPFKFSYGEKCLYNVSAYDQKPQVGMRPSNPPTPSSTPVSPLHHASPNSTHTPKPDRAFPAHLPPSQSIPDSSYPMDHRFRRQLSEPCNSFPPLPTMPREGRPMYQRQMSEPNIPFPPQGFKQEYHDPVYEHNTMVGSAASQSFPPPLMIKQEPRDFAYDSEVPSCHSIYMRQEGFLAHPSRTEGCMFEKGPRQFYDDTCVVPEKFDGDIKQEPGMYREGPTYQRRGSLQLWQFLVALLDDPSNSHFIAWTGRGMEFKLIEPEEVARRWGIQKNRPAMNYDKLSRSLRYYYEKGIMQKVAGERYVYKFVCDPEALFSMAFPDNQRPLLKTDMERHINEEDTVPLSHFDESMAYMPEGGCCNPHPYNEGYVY

In the case of CTGACG, the binding signal in assay [1] was 1.11 fold enrichment (6-mer frequency, TF over GST control); in assay [2] it was 1.2 fold enrichment (6-mer frequency, TF over GST control); in assay [3], 1.13 fold enrichment (6-mer frequency, TF over GST control); in assay [4], 1.06 fold enrichment (6-mer frequency, TF over GST control); in assay [5], 1.11 fold enrichment (6-mer frequency, TF over GST control); in assay [6] it was 1.35 fold enrichment (6-mer frequency, TF over GST control). Moreover, the binding signal in assay [7] was 1.05 fold enrichment (6-mer frequency, TF over GST control); in assay [8], 1.09 fold enrichment (6-mer frequency, TF over GST control).
Take TTCAGT: the binding signal in assay [1] is 1.01 fold enrichment (6-mer frequency, TF over GST control); in assay [2], 1.05 fold enrichment (6-mer frequency, TF over GST control); in assay [3] it was 1.11 fold enrichment (6-mer frequency, TF over GST control); in assay [4] it was 1.11 fold enrichment (6-mer frequency, TF over GST control); in assay [5] it was 1.1 fold enrichment (6-mer frequency, TF over GST control); in assay [6], 1.08 fold enrichment (6-mer frequency, TF over GST control). Besides, the binding signal in assay [7] was 1.08 fold enrichment (6-mer frequency, TF over GST control); in assay [8] it was 1.07 fold enrichment (6-mer frequency, TF over GST control).
On to CGGATA, for which the binding signal in assay [1] was 2.83 fold enrichment (6-mer frequency, TF over GST control); in assay [2], 1.34 fold enrichment (6-mer frequency, TF over GST control); in assay [3], 1.2 fold enrichment (6-mer frequency, TF over GST control); in assay [4] it was 1.03 fold enrichment (6-mer frequency, TF over GST control); in assay [5], 1.16 fold enrichment (6-mer frequency, TF over GST control); in assay [6] it was 1.23 fold enrichment (6-mer frequency, TF over GST control). The binding signal in assay [7] was 1.31 fold enrichment (6-mer frequency, TF over GST control); in assay [8] it was 1.26 fold enrichment (6-mer frequency, TF over GST control).
Regarding GCTACA, the binding signal is 1.22 fold enrichment (6-mer frequency, TF over GST control) in assay [1]; 1.18 fold enrichment (6-mer frequency, TF over GST control) in assay [2]; 1.33 fold enrichment (6-mer frequency, TF over GST control) in assay [3]; 1.18 fold enrichment (6-mer frequency, TF over GST control) in assay [4]; 1.24 fold enrichment (6-mer frequency, TF over GST control) in assay [5]; 1.17 fold enrichment (6-mer frequency, TF over GST control) in assay [6]. Besides, the binding signal in assay [7] was 1.27 fold enrichment (6-mer frequency, TF over GST control); in assay [8], 1.13 fold enrichment (6-mer frequency, TF over GST control).
CCTCAC: the binding signal in assay [1] was 1.27 fold enrichment (6-mer frequency, TF over GST control); in assay [2], 1.25 fold enrichment (6-mer frequency, TF over GST control); in assay [3], 1.11 fold enrichment (6-mer frequency, TF over GST control); in assay [4] it was 1.31 fold enrichment (6-mer frequency, TF over GST control); in assay [5], 1.16 fold enrichment (6-mer frequency, TF over GST control); in assay [6], 1.24 fold enrichment (6-mer frequency, TF over GST control). The binding signal in assay [7] is 1.2 fold enrichment (6-mer frequency, TF over GST control); in assay [8] it was 1.27 fold enrichment (6-mer frequency, TF over GST control).
Take CATGTA: the binding signal in assay [1] is 1.03 fold enrichment (6-mer frequency, TF over GST control); in assay [2], 1.08 fold enrichment (6-mer frequency, TF over GST control); in assay [3] it was 1.08 fold enrichment (6-mer frequency, TF over GST control); in assay [4], 1.14 fold enrichment (6-mer frequency, TF over GST control); in assay [5] it was 1.16 fold enrichment (6-mer frequency, TF over GST control); in assay [6] it was 1.11 fold enrichment (6-mer frequency, TF over GST control). The binding signal in assay [7] is 1.03 fold enrichment (6-mer frequency, TF over GST control); in assay [8], 1.06 fold enrichment (6-mer frequency, TF over GST control).
Turning to CAATGC, the binding signal in assay [1] was 1.16 fold enrichment (6-mer frequency, TF over GST control); in assay [2] it was 1.22 fold enrichment (6-mer frequency, TF over GST control); in assay [3], 1.12 fold enrichment (6-mer frequency, TF over GST control); in assay [4], 1.3 fold enrichment (6-mer frequency, TF over GST control); in assay [5] it was 1.21 fold enrichment (6-mer frequency, TF over GST control); in assay [6], 1.21 fold enrichment (6-mer frequency, TF over GST control). Besides, the binding signal in assay [7] was 1.22 fold enrichment (6-mer frequency, TF over GST control); in assay [8] it was 1.12 fold enrichment (6-mer frequency, TF over GST control).
